Hit rate of the full screen: of about 30,000 compounds, about 130 (0.43%) were called active. The list comes from a sample in which actives are over-represented; it also holds similar structures and randomly drawn compounds. A number with no mark means an inactive call. No stated cut-off is given here; in the data, active means activation above about 65%; inactive means the rest.

In the assay the target is Lysosomal acid glucosylceramidase (Homo sapiens) (UniProt P04062). Put plainly: GBA activity enhancers in patient fibroblasts, primary screen, cell-based (AID 784).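 Further: 0% = vehicle wells and 100% = positive control wells.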 The following applies: L444P Gaucher fibroblasts, 4-MU-glucoside fluorescence, 3 days; at 10 µM; active compounds read high.
Lysosomal acid glucosylceramidase (Homo sapiens), sequence (P04062 whole entry L483P): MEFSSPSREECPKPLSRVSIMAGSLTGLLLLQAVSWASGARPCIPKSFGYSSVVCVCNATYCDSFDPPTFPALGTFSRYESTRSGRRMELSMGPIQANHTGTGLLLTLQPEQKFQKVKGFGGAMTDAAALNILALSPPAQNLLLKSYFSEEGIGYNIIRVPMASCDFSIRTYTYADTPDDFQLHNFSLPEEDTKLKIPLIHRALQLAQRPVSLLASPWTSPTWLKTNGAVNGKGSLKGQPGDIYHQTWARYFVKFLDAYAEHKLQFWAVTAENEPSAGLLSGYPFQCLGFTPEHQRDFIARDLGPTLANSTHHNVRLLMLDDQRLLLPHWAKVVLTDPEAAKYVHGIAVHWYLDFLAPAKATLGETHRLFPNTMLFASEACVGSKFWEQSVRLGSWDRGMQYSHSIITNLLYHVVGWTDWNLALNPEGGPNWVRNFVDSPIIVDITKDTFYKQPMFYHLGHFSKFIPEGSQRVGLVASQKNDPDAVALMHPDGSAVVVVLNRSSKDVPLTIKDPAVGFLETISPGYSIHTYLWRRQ
As to `Cc1cc(NC(=O)COC(=O)c2ccc(F)c(S(=O)(=O)N3CCOCC3)c2)no1`, the activation was -7.98%. For the compound `COc1ccccc1C(=O)Oc1ccc(N2C(=O)CCC2=O)cc1`, the activation was 4.62%. Next, `CC(C)N(C(=O)Cn1c(SCC(=O)N2CCN(c3ccccc3)CC2)nc2ccccc21)C(C)C`: -5.29%. Regarding `C=CCn1c(N)c(S(=O)(=O)c2cccs2)c2nc3ccccc3nc21`, the activation is -13.8%. On to `CC(C)C(C(=O)NC1CCCCC1)N(CC1CCCO1)C(=O)CNS(=O)(=O)c1ccc(F)cc1` (configuration not stated), for which the activation is -1.42%.

Turning to `CC(=O)OCc1cc2cc(C)ccc2[nH]c1=O`, the activation was -12%. The result for `Cn1nc(-c2ccc(N3CCOCC3)c(NC(=O)c3ccccc3)c2)c2ccccc2c1=O` reads -54.8%.

In the case of `C=CCn1cnc2scc(-c3ccccc3)c2c1=O`, the activation is -7.71%. Consider `Cc1ccc(OCCCC(=O)N2CCOCC2)c(C)c1`, for which the activation is 9.81%. Next, `Cc1nc2cc(-c3ccc(F)cc3)nn2c(N2CCOCC2)c1C`: 4.6%; `COc1ccc(Br)cc1S(=O)(=O)N1CCN=C1C`: -8.13%; `Cn1c(=O)[nH]c(=O)c2c1nc(N1CCCCCC1)n2CC(=O)c1ccccc1`: -1.4%. For `Cc1cc(C)cc(OCc2nnc(SCC(=O)Nc3ccccc3)o2)c1`, the activation was -21.4%.

Turning to `Cc1cccc(N2CC(C)Cn3c2nc2c3c(=O)n(CC(=O)OCc3ccccc3)c(=O)n2C)c1` (configuration not stated), the activation is -17.9%. Next, `COc1ccc(CCn2nnnc2C(c2ccccc2)N2CCN(C)CC2)cc1OC` (configuration not stated): -1.68%.

Take `COc1ccccc1OCCC(=O)OCC(=O)NC(=O)NC(C)(C)C`: the activation was 4.86%.

`CCOC(=O)c1cc2c(n(-c3ccc(C)cc3)c1=O)CCCC2=O`: the activation was -11%. Regarding `Cn1cccc1C(=O)NC(=O)COC(=O)Cc1coc2ccc3ccccc3c12`, the activation is -54.5%. As for `CCOC(=O)C(C)Oc1cccc2c(=O)n(CC(=O)N3CCc4ccccc43)ccc12` (configuration not stated), the activation is 3.53%. Next, `CCOCCCNS(=O)(=O)Cc1ccccc1`: 6.43%; `CC(=O)c1ccc(-n2nnnc2SCC(=O)N2CCN(C(=O)c3ccco3)CC2)cc1`: -18.5%. As to `COc1ccc(C(=O)CSc2nccc(=O)[nH]2)cc1`, the activation is -9.63%. The result for `Nn1c(SCC(=O)NC(=O)NC2CCCC2)nnc1-c1ccccc1F` reads 2.97%. As for `O=CN1CCN(C2CC(=O)N(c3ccc4c(c3)OCO4)C2=O)CC1` (configuration not stated), the activation was -20.8%. The result for `CCCCSc1nnc(-c2ccc(C)cc2)o1` reads 65.5% (active); that for `COc1ccc(-c2csc(N3CCN(Cc4ccc5c(c4)OCO5)CC3)n2)cc1`, -17.4%; that for `O=C(Nc1ccc2c(c1)nc1n2CCCCC1)c1cc(S(=O)(=O)N2CCOCC2)ccc1Cl`, -3.59%. Take `c1ccc(-c2nnc(SCc3nc4ccccc4[nH]3)o2)cc1`: the activation was -6.36%. As for `CCC1SC2=NCCN2C1(O)c1ccc(Cl)cc1` (configuration not stated), the activation was -18.2%. On to `COc1ccc(-c2nnc(SC(C)C#N)o2)cc1` (configuration not stated), for which the activation is -2.02%. The result for `CCOC(=O)C1(c2ccccc2)NC(c2ccc(N(C)C)cc2)C2C(=O)N(C)C(=O)C21` (configuration not stated) reads -22.4%; that for `CCCSC1=C(C#N)C(c2ccccc2C)C(C(=O)OC)C(=O)N1` (configuration not stated), -16.4%; that for `Cc1ccc(NC(=O)CN2CCC3(O)CCCCC3C2c2ccc3c(c2)OCO3)c(C)c1` (configuration not stated), -20.4%. In the case of `COC(=O)c1sc(NC(=O)c2csc3c2CCCC3)nc1C`, the activation was 67.1% (active). Take `CCn1cc(C(=O)NCc2ccc(OC)cc2OC)c(=O)c2ccc(C)nc21`: the activation is -10.1%. In the case of `CCOC(=O)C1=C(C)NC(C)=C(C(=O)OCC)C1C1=COCCO1`, the activation is -5.96%. Next, `CCn1c2c(c3ccc(OC)cc31)CCCC2=O`: -2.82%. Next, `C=CCn1c(N)c(C(=O)OCC(C)C)c2nc3ccccc3nc21`: -9.15%. The result for `COc1ccccc1CNCc1cccs1` reads -7.11%. On to `CCOC(=O)C1(Cc2ccc(O)cc2)NC(c2ccccc2F)C2C(=O)N(C)C(=O)C21` (configuration not stated), for which the activation was 102% (active). Consider `CN1CCC2(CC1)NC(=O)NC2=O`, for which the activation is -11.5%.

For `Cc1ccc(S(=O)(=O)N2CCN(C(=O)CCC(=O)NC3CCCc4ccccc43)CC2)cc1` (configuration not stated), the activation is -7.53%. Next, `CCn1c(COc2ccc(OC)cc2)nnc1SCC(=O)Nc1cc(OC)ccc1OC`: -5.85%; `CC(=O)Cc1nsc(NC(=O)c2csc3c2CCCC3)n1`: -9.06%. Consider `CCOc1cc(CO)ccc1OCC(=O)N1CCCCC1`, for which the activation is 38.3%. The result for `O=C1CN(C(=O)COC(=O)C2CC(=O)N(Cc3ccco3)C2)c2ccccc2N1` (configuration not stated) reads 4.58%. Turning to `C=C(C)Cn1c(SCC(=O)NCc2ccco2)nc2sc3c(c2c1=O)CCC3`, the activation is -21.3%. The result for `O=C(CN1C2CCC1CC(NC(=O)C1CC1)C2)NCc1ccccc1` (configuration not stated) reads -20%. `Cc1nc2c(c(=O)n1Cc1ccco1)c1nc3ccccc3nc1n2Cc1ccccc1`: the activation is -11.7%.

Take `CCOc1ccc(N2C(=O)CC(N(O)c3ccccc3)C2=O)cc1` (configuration not stated): the activation was 20.8%. The result for `COC(=O)c1cn(CC(=O)NCc2cccs2)c2ccccc12` reads -8.81%. Turning to `COc1ccccc1N1CCN(C(=O)Cn2nnc(-c3cccs3)n2)CC1`, the activation was -45%.

In the case of `CCOC(=O)C(CCOc1cccc(CC)c1)C(=O)OCC`, the activation is -0.5%.

For `O=C(CN1CCN(c2nc(-c3ccccc3)cs2)CC1)NCc1ccc2c(c1)OCO2`, the activation was -22.9%. The result for `Cc1c(C(=O)OCc2cc(=O)n3cc(Br)ccc3n2)oc2ccccc12` reads 23%; that for `O=C(COC(=O)c1ccc2c(c1)OCCO2)NCc1ccccc1`, 1.84%; that for `CCC(c1nnnn1Cc1ccccc1)N(Cc1cc2cc(OC)ccc2[nH]c1=O)CC1CCCO1` (configuration not stated), -25.6%. As to `O=C(CSc1nnc(-c2cccs2)n1-c1ccccc1)N1CCN(C(=O)c2ccco2)CC1`, the activation was -13.7%. As for `COc1ccccc1N1CCN(C(=O)CSc2nnc(-c3ccoc3C)o2)CC1`, the activation is 7.59%. Turning to `Cc1nnc(NC2=NCCCCC2)o1`, the activation is 8.3%. Regarding `CCn1c(COc2cccc(OC)c2)nnc1SCC(=O)N1CCOCC1`, the activation is 2.04%. For `O=C(COc1ccccc1)N1CCc2ccccc2C1`, the activation is -2.86%. As to `CCCCNC(=O)CSc1nnc(-c2ccco2)n1C`, the activation is -32.4%. Next, `COC(=O)C(CC(=O)Nc1cc(C)ccc1C)Nc1ccccc1OC` (configuration not stated): 3.63%; `COC(=O)c1sccc1NC(=O)c1csc2c1CCCC2`: -10.4%. Next, `O=[n+]1c2c(n([O-])c3cc(Br)ccc31)CCC2`: 30.8%; `COc1ccc(CNC2CCCCC2)cc1`: -12%. On to `O=C(Nc1nc2cc3c(cc2s1)OCCO3)c1cccc(S(=O)(=O)N2CCOCC2)c1`, for which the activation is 0.12%. `O=C(CN(CC1CCCO1)C(=O)CNS(=O)(=O)c1ccccc1)NCc1ccccc1` (configuration not stated): the activation is -28.7%.

For the compound `O=C(OCc1nnc(-c2ccccc2)o1)c1ccc2c(c1)C(=O)N(CCc1ccccc1)C2=O`, the activation is -2.93%. The result for `COCCCNC(=O)c1c(F)c(F)c(F)c(F)c1F` reads -31.9%; that for `OC(COc1ccccc1)Cn1cc(Br)cn1` (configuration not stated), -62.4%. On to `O=C(COc1ncnc2ccccc12)NC(=O)NCc1ccccc1`, for which the activation is -9.58%. As for `O=C(Nc1ccc(S(=O)(=O)N2CCCC2)cc1Cl)C1=COCCO1`, the activation is 22.5%. The result for `COCCCNC(=O)Cn1cc(C(=O)C2CC2)c2ccccc21` reads 72.8% (active); that for `CCn1nnc(NC(=O)c2c(OC)cccc2OC)n1`, 4.73%; that for `CC1CCCC(NC(=O)CSc2nccn2C)C1C` (configuration not stated), -8.08%. The result for `CCCc1nc(SCC(=O)Nc2ccccc2OC)c2c(=O)n(C)c(=O)n(C)c2n1` reads -10.4%; that for `CCS(=O)(=O)N1CCN(C(=O)c2cccs2)CC1`, -24.4%; that for `CC(=NCc1ccco1)C1=C(O)c2ccccc2C1=O`, -41.5%. Turning to `COc1ccc(CC(=O)Nc2ccc3c(c2)CCC3)cc1S(=O)(=O)N1CCOCC1`, the activation is 32.8%. As to `CCCOc1cccc(C(=O)Nc2nnn(CCC)n2)c1`, the activation is -14.1%. The result for `Cc1c(C)c2cc3c4c(oc3c(C)c2oc1=O)CCCC4` reads 102% (active). As for `Cc1cccc(NC(=O)COc2ccc(Br)cc2C)n1`, the activation is 7.05%. Take `COCCn1nnnc1CN1CCC(NC(=O)Nc2cccc(OC)c2)CC1`: the activation was 2.44%. Consider `COC(=O)CCSc1nccn1Cc1ccccc1`, for which the activation is -3.3%.

Regarding `COc1ccc2nc(N3CCCC(O)C3)c(C#N)cc2c1` (configuration not stated), the activation is -3.51%. The result for `Cc1cc(OCCN2CCCC2)ccc1C(C)C` reads -12.4%. Take `COc1ccccc1Nc1ncnc2c1oc1ccccc12`: the activation is -53.1%.

Turning to `CC1=CC(C)(C)N(C(=O)CSc2nccn2C)c2cc(C)ccc21`, the activation was -9.35%. Next, `COC(C)(C)[C@]12CC(O)(C(C)C)ON1[C@H]1CCCCC1N2O` (some centres not stated): -2.77%; `CCc1c(C)nc(N)n2c(SCC(=O)N3CCN(c4ccccc4)CC3)nnc12`: -9.46%; `CCc1c(C)sc(NC(=O)OC)c1C(=O)N1CCOCC1`: -9.88%.

As for `CC12C(=O)N(n3cnnc3)C(=O)C1C1C=CC2C1` (configuration not stated), the activation is -8.37%. The result for `C=C(C)c1cccc(C(C)(C)NC(=O)N2CCN(c3ncccn3)CC2)c1` reads 0.53%. For the compound `CC(C)Cn1c(N)c(C(=O)NCc2cccs2)c2nc3ccccc3nc21`, the activation is 73.7% (active).

For the compound `CC1(C)CC(=O)C=C(NCCCN2CCCC2=O)C1`, the activation was 48.7%.

The values are drawn from PubChem BioAssay AID784 (The Scripps Research Institute Molecular Screening Center, 2007).
